The results in this text go back to publication PMC7862700, “An all-to-all approach to the identification of sequence-specific readers for epigenetic DNA modifications on cytosine”.

Holding throughout (experiment): DAPPL (digital affinity profiling via proximity ligation, sequencing); 10 mM Tris-HCl pH 7.5, 50 mM NaCl, 1 mM DTT, 4% glycerol, room temperature, 30 min; GST-TFs on glutathione beads, 16-mer random dsDNA library, 0.1% formaldehyde crosslink after washing; high values mean tight binding
What all share (conditions): protein: recombinant; tags: N-terminal GST; dsDNA, one strand shown

One assay has as its target T1, FLI1 (Homo sapiens, UniProt Q01543 1-452).
T1 sequence: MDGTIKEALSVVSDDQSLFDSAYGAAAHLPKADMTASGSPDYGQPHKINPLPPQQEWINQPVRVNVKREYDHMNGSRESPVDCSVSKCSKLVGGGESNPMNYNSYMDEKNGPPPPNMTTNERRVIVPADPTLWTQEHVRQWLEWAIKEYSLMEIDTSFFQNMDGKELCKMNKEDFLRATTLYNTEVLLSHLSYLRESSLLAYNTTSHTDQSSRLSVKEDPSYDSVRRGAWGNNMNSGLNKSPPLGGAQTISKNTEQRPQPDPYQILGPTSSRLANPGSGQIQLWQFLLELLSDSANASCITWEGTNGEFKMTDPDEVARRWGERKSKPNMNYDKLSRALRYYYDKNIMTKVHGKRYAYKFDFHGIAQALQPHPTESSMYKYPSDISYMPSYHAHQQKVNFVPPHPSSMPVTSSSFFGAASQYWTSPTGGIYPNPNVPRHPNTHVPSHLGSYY
In short, it runs like this: (§1)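 GST fusions of human transcription factors were expressed in yeast and captured with glutathione beads. Once given DNA barcodes and pooled alongside a tag-only sample, they were incubated for 30 min at room temperature with 200 nmole of a random double-stranded 16-mer DNA library in Tris/NaCl/DTT/glycerol buffer, then washed, crosslinked (0.1% formaldehyde), proximity-ligated, PCR-amplified and sequenced on an Illumina NextSeq500. The binding signal of each hexamer is its read frequency for a factor divided by its frequency for the tag-only sample.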

A further assay concerns the target T2, ELK1 (Homo sapiens, UniProt P19419 1-428).
T2 sequence: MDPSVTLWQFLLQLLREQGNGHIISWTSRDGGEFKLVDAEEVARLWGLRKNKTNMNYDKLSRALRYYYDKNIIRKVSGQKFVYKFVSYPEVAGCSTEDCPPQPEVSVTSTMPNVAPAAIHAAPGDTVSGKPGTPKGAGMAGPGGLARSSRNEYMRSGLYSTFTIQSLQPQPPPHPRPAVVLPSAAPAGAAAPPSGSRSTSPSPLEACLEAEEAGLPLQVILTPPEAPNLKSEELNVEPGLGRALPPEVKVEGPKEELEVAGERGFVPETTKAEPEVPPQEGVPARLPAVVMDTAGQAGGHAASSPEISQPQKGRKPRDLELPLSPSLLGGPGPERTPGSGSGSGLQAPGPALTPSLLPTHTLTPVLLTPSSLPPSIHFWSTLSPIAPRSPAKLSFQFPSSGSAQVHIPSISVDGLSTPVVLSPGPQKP
Summed up: as §1

A further assay concerns the target T3, GABPA (Homo sapiens, UniProt Q06546 1-454).
T3 sequence: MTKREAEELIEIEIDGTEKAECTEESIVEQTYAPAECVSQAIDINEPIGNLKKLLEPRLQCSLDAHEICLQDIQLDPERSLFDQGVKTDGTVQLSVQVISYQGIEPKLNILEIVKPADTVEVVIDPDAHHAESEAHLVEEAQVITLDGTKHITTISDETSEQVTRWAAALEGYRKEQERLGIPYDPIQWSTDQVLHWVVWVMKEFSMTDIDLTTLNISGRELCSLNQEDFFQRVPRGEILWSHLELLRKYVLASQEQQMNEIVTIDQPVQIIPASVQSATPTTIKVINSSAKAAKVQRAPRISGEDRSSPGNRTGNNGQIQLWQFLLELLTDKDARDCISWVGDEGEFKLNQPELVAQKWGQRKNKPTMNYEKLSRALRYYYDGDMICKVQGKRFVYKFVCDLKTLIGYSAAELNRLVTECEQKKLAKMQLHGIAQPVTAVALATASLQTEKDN
Summed up:
as §1

Another assay concerns the target T4, ERG (Homo sapiens, UniProt P11308 1-479).
T4 sequence: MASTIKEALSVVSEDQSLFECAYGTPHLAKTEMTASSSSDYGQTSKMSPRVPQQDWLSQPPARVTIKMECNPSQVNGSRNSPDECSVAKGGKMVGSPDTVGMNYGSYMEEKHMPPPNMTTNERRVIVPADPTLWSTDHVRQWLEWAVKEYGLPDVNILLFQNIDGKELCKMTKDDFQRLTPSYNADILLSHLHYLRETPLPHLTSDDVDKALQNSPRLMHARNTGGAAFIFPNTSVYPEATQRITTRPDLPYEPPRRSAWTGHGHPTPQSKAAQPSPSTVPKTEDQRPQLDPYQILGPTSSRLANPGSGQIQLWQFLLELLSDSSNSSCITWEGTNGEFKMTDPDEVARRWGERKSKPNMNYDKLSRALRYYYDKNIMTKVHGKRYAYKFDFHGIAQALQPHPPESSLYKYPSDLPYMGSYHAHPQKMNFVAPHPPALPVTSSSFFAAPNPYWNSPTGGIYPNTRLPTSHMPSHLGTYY
In short, it runs like this:
as §1

In another assay the target is ELF1 (Homo sapiens, UniProt P32519 1-619). In short, it runs like this:
as §1

The target of another assay is T5, EHF (Homo sapiens, UniProt Q9NZC4 1-300).
T5 sequence: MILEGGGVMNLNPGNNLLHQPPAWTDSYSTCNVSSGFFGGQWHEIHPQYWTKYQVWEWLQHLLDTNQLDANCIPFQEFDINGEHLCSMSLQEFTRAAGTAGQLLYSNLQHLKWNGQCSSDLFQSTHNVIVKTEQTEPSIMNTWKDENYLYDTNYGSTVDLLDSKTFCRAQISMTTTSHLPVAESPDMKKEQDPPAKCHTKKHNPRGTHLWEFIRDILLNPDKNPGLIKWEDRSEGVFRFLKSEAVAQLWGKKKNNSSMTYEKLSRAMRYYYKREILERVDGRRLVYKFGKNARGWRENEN
In short, it runs like this: as §1

The next assay deals with SPI1 (Homo sapiens, UniProt P17947 1-270). Summed up:
as §1

Another assay concerns the target SPIB (Homo sapiens, UniProt Q01892 1-262). In short, it runs like this:
as §1

For a further assay, the target named is T6, ELK3 (Homo sapiens, UniProt P41970 1-407).
T6 sequence: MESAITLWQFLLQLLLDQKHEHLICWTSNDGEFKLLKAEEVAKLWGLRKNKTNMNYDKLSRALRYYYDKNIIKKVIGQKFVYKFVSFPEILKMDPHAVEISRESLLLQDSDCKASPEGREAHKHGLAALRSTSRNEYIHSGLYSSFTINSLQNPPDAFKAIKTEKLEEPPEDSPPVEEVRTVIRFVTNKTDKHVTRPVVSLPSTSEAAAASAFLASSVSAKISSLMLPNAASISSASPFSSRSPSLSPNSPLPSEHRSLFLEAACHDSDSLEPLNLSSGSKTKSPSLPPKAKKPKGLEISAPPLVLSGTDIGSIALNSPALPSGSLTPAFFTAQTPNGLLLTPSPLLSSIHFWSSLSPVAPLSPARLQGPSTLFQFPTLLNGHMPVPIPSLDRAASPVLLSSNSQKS
In short, it runs like this: as §1

Sequence of ELF1 (P32519 whole entry): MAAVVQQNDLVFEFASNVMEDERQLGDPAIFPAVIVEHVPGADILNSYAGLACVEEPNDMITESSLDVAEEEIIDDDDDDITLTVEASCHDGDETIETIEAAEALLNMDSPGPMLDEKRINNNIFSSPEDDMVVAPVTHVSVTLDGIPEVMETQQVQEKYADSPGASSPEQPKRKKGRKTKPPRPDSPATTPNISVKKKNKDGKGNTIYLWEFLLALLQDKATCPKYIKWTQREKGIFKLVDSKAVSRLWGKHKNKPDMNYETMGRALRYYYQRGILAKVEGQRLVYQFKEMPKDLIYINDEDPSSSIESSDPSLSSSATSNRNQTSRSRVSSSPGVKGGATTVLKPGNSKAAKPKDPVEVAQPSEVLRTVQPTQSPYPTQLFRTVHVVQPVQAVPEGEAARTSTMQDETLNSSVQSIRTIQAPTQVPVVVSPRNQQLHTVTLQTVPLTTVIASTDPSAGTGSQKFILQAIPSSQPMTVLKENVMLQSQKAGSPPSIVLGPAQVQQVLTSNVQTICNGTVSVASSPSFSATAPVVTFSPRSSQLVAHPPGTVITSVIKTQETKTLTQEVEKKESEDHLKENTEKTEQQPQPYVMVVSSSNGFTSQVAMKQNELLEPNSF
Sequence of SPIB (Q01892 whole entry): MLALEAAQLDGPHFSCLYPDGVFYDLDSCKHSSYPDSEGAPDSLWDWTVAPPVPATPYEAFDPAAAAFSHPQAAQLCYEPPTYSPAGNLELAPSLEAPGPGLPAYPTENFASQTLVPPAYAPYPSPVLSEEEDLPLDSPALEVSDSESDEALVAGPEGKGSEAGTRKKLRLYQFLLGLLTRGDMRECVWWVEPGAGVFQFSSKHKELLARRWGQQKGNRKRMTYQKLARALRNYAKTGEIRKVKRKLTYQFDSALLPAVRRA

TAAAAC: the binding signal was 1.17 fold enrichment (6-mer frequency, TF over GST control) in the assay with FLI1; 1.18 fold enrichment (6-mer frequency, TF over GST control) in the assay with ELK1; 1.14 fold enrichment (6-mer frequency, TF over GST control) with GABPA; 1.18 fold enrichment (6-mer frequency, TF over GST control) with ERG; 1.24 fold enrichment (6-mer frequency, TF over GST control) with ELF1; 1.11 fold enrichment (6-mer frequency, TF over GST control) with EHF. Further, the binding signal in the assay with SPI1 was 1.2 fold enrichment (6-mer frequency, TF over GST control); in the assay with SPIB, 1.17 fold enrichment (6-mer frequency, TF over GST control); in the assay with ELK3, 1.19 fold enrichment (6-mer frequency, TF over GST control).

Take CCATAA: the binding signal in the assay with FLI1 is 1.15 fold enrichment (6-mer frequency, TF over GST control); with ELK1, 1.15 fold enrichment (6-mer frequency, TF over GST control); with GABPA it was 1.19 fold enrichment (6-mer frequency, TF over GST control); in the assay with ERG, 1.17 fold enrichment (6-mer frequency, TF over GST control); with ELF1, 1.15 fold enrichment (6-mer frequency, TF over GST control); with EHF, 1.05 fold enrichment (6-mer frequency, TF over GST control). The binding signal in the assay with SPI1 was 1.17 fold enrichment (6-mer frequency, TF over GST control); in the assay with SPIB, 1.16 fold enrichment (6-mer frequency, TF over GST control); with ELK3 it was 1.22 fold enrichment (6-mer frequency, TF over GST control).

For the sequence CTTTGA, the binding signal was 1.29 fold enrichment (6-mer frequency, TF over GST control) in the assay with FLI1; 1.22 fold enrichment (6-mer frequency, TF over GST control) with ELK1; 1.26 fold enrichment (6-mer frequency, TF over GST control) in the assay with GABPA; 1.26 fold enrichment (6-mer frequency, TF over GST control) with ERG; 1.26 fold enrichment (6-mer frequency, TF over GST control) in the assay with ELF1; 1.16 fold enrichment (6-mer frequency, TF over GST control) with EHF. The binding signal with SPI1 was 1.21 fold enrichment (6-mer frequency, TF over GST control); with SPIB, 1.24 fold enrichment (6-mer frequency, TF over GST control); with ELK3, 1.15 fold enrichment (6-mer frequency, TF over GST control).

Take CCAATA: the binding signal with FLI1 is 1.24 fold enrichment (6-mer frequency, TF over GST control); with ELK1 it was 1.17 fold enrichment (6-mer frequency, TF over GST control); in the assay with GABPA it was 1.25 fold enrichment (6-mer frequency, TF over GST control); with ERG, 1.26 fold enrichment (6-mer frequency, TF over GST control); with ELF1 it was 1.25 fold enrichment (6-mer frequency, TF over GST control); with EHF, 1.25 fold enrichment (6-mer frequency, TF over GST control). In addition, the binding signal with SPI1 is 1.2 fold enrichment (6-mer frequency, TF over GST control); with SPIB it was 1.24 fold enrichment (6-mer frequency, TF over GST control); with ELK3 it was 1.28 fold enrichment (6-mer frequency, TF over GST control).

For the sequence TTGATG, the binding signal is 1.45 fold enrichment (6-mer frequency, TF over GST control) with FLI1; 1.82 fold enrichment (6-mer frequency, TF over GST control) in the assay with ELK1; 1.72 fold enrichment (6-mer frequency, TF over GST control) with GABPA; 1.61 fold enrichment (6-mer frequency, TF over GST control) with ERG; 1.64 fold enrichment (6-mer frequency, TF over GST control) with ELF1; 1.65 fold enrichment (6-mer frequency, TF over GST control) with EHF. Also, the binding signal in the assay with SPI1 is 1.51 fold enrichment (6-mer frequency, TF over GST control); with SPIB, 1.62 fold enrichment (6-mer frequency, TF over GST control); with ELK3, 1.52 fold enrichment (6-mer frequency, TF over GST control).

Take CTCGAT: the binding signal with FLI1 is 1.48 fold enrichment (6-mer frequency, TF over GST control); with ELK1, 1.38 fold enrichment (6-mer frequency, TF over GST control); with GABPA, 1.32 fold enrichment (6-mer frequency, TF over GST control); with ERG it was 1.26 fold enrichment (6-mer frequency, TF over GST control); with ELF1, 1.49 fold enrichment (6-mer frequency, TF over GST control); with EHF it was 1.27 fold enrichment (6-mer frequency, TF over GST control). Besides, the binding signal in the assay with SPI1 was 1.36 fold enrichment (6-mer frequency, TF over GST control); with SPIB, 1.49 fold enrichment (6-mer frequency, TF over GST control); in the assay with ELK3 it was 1.18 fold enrichment (6-mer frequency, TF over GST control).

On to ATACAT, for which the binding signal is 1.31 fold enrichment (6-mer frequency, TF over GST control) with FLI1; 1.15 fold enrichment (6-mer frequency, TF over GST control) with ELK1; 1.25 fold enrichment (6-mer frequency, TF over GST control) with GABPA; 1.34 fold enrichment (6-mer frequency, TF over GST control) with ERG; 1.24 fold enrichment (6-mer frequency, TF over GST control) in the assay with ELF1; 1.21 fold enrichment (6-mer frequency, TF over GST control) with EHF. The binding signal in the assay with SPI1 was 1.2 fold enrichment (6-mer frequency, TF over GST control); with SPIB, 1.26 fold enrichment (6-mer frequency, TF over GST control); with ELK3, 1.32 fold enrichment (6-mer frequency, TF over GST control).
